# FBPA Giardia inh – blocks Giardia fructose-bisphosphate aldolase activity. A8B2U2. purified Giardia FBPA. Potency, µM (top dose mostly 59.6 µM), for the others: top-dose activity, negative = inhibition, usual class: inhibitors. 290,000 tested, 0.71% active; also: potency is read from the fitted curve at half-maximal effect; % is scaled to controls: 0 for no effect and ±100 for the full control effect; nearly all actives have a fitted effect of over 55% in size
# Target sequence (A8B2U2 whole entry, looked up): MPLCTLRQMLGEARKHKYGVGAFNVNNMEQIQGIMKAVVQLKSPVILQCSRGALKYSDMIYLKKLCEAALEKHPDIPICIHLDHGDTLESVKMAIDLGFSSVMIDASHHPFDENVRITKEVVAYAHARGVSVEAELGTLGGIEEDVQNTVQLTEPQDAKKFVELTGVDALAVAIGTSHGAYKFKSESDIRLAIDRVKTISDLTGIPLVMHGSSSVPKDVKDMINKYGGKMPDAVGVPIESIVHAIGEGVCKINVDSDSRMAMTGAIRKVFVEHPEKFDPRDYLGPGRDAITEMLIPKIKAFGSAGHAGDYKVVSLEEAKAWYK
#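 40 nM FBPA preincubated 10 min at RT with compound (up to 57.5 uM final), then substrate plus GAPDH/TPI/NAD/arsenate coupling and diaphorase/resazurin added. Fluorescence read after 20 min at RT, 525/598 nm.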
# Pf growth 96h – inhibits malaria parasite growth, 96 h. P. falciparum luciferase reporter growth, 96 h. Potency, µM (doses to about 28.7 µM), for inactives: at the top dose activity change, negative = inhibition, hits mostly inhibitors. 320,000 tested, 6.9% active; also: potency is read from the fitted curve at half-maximal effect; % is scaled to controls: 0 for no effect and ±100 for the full control effect
#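 Luminescence readout: decreased luciferase signal marks inhibited growth of reporter-expressing P. falciparum in infected red cells (2% hematocrit, 0.05% parasitemia final), exposed to compound two generations (96 h, 37 C, 5% CO2).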
# NS1 function inh – inhibitors of influenza NS1 protein function; Potency, µM (doses to about 46.1 µM), without a hit: at the highest dose activity, positive = more growth; 270,000 tested, 0.4% active; AID 2326; calls by dose curve; also: potency is read from the fitted curve at half-maximal effect; actives are rising curves; nearly all actives have a fitted effect of over 50% in size
#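 Recovery from NS1-induced slow growth read by OD600 in budding yeast switched to galactose assay medium (pH 6.0, -URA) at 1:100 dilution. Compound 23 nl per well; the matching strain lacking NS1 serves as control.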
# Pf growth 48h – P. falciparum growth inhibition at 48 hours (one generation); Potency, µM (top dose mostly 28.7 µM), for inactives: top-dose activity change, negative = inhibition, hits mostly inhibitors; AID 504832; 310,000 tested, 5.9% active; P. falciparum luciferase growth in erythrocytes, 48 h; also: potency is read from the fitted curve at half-maximal effect; % is scaled to controls: 0 for no effect and ±100 for the full control effect
#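 A one-generation exposure of luciferase-tagged malaria parasites in RPMI 1640/Albumax erythrocyte culture, 37 C and 5% CO2. Inhibition is inferred from decreased luminescence after adding detection reagent.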
# Cycloheximide cs – affects cycloheximide protein synthesis inhibition readout, counter-screen; cell reporter, cycloheximide protein synthesis inhibition counterscreen; max response, %; 300,000 tested, 12% active; AID 2314; in the data active = max response mostly above about 13%, no sharp cut-off; inactive = mostly below about 14%; also: read at 38.3 µM for the half of the compounds with a filed dose; 0% is about no effect
# Shiga inhibitor – inhibitors of Shiga toxin in Vero cells; Vero cells, Shiga toxin protein synthesis inhibition reporter; inhibition, % at 38.7 µM; 290,000 tested, 9.2% active; AID 2315; in the data active = inhibition mostly above about 28%, no sharp cut-off; inactive = mostly below about 43%; also: 0% is about no effect
# Starred values were filed as active, the others as inactive; i = inactive; ? = inconclusive; . = not tested or not shown; [ ] = dose if it differs, or a comment. Only some compounds are listed: those with a hit (about 21% of all), similar ones and a draw of the others. Unless noted, calls follow the shape of the dose curve; as a rule, active = well fitted curve in the direction sought with a large enough effect; inconclusive = small, poorly fitted or top-dose-only effect, or another doubt; inactive = no such curve, though single readings can be large; an effect the other way counts as inactive or inconclusive.
SMILES,FBPA Giardia inh,Pf growth 96h,NS1 function inh,Pf growth 48h,Cycloheximide cs,Shiga inhibitor
COc1ccc(/C=C2\SC(=S)N(CC(=O)OCC(=O)Nc3cc(Cl)cc(Cl)c3)C2=O)cc1,?,22%,2%,18%,2,-6
O=C(O)c1ccc(C(=O)c2ccc3c(c2)C(=O)N(CC2CCCO2)C3=O)cc1 (configuration not stated),13%,?,0%,3%,-1,-19
O=C(CN1CCN(C(=O)N2CCOCC2)CC1)Nc1ccc(Br)cc1,-6%,?,-13%,21%,-4,-8
CSc1nc(Oc2ccc(Cl)cc2)c2sccc2n1,1%,9.3µM*,4%,?,-3,6
CCOc1ccc(NC(=O)CCNC(=O)Cn2ccc3ccccc3c2=O)cc1,3%,?,-15%,-18%,-5,1
CCOc1ccc(C(O)(CCC(C)C)C(CN2CCOCC2)c2ccccc2)cc1 (configuration not stated),-26%,12%,-11%,7.4µM*,-3,-6
COc1ccc(-c2noc(-c3ccccc3F)n2)cc1,-4%,9.3µM*,-55%,.,51*,91*
CCCCN(C)CC(O)Cn1cc(/C=C/C(=O)c2ccc(OCC)cc2)c2ccccc21 (configuration not stated),3%,?,3%,5.2µM*,13,0
CC1=C(C(=O)OCC(C)C)C(c2cccs2)NC(=S)N1 (configuration not stated),0%,?,4%,2%,-1,-4
O=[N+]([O-])c1ccccc1Oc1ccc(C(F)(F)F)cn1,-4%,0%,.,14%,-1,15
C[C@@H]1CN(c2c(F)c(N)c3c(=O)c(C(=O)O)cn(C4CC4)c3c2F)C[C@H](C)N1,-3%,.,.,.,-3,8
COc1ccc(-c2csc(NC(=S)NC(=O)c3cccs3)n2)cc1OC,-20%,?,1%,12µM*,15,19
COc1ccc(N(C(=O)C2COc3ccccc3O2)C(C(=O)NC2CCCCC2)c2ccccc2)cc1OC (configuration not stated),-11%,?,?,7.4µM*,-3,8
CNC(=O)c1cc(C(=O)c2ccc(C(F)(F)F)cc2)c[nH]1,12%,35%,6%,.,27*,60*
Cc1ccc(-c2nnc(NC3CCCCC3)c3ccccc23)cc1S(=O)(=O)N1CCN(C)CC1,1%,?,-10%,.,1,-17
Cc1nc2ccc(C(=O)Nc3ccccc3Cl)cc2s1,1%,?,-37%,16%,50*,118*
Cc1ccc(NC(=O)NC2=NN(c3ccccc3)C(=O)/C2=C2/CCCN2C)cc1,-6%,52%,14%,206%,27*,90*
Cc1ccc(Cl)cc1Nc1nc(-c2cccnc2)cs1,6%,-7%,-85%,?,17*,.
CCc1cc(C(=O)Nc2ccccc2)cs1,-20%,29%,-73%,58%,41*,106*
O=C(CCSCc1cccc(F)c1)NCCc1ccccc1,15%,0%,-37%,5%[0.00184 µM],12,43
CC(=O)N1c2ccccc2-c2nc3ccccc3n2C1C (configuration not stated),10%,-12%,-4%,-2%,1,6
Nc1c(-c2ccccc2)n[nH]c1-c1ccccc1,-1%,8%,-48%,102%,31*,78*
Cc1ccc(-n2ncc3c2CCCC3NC(=O)CCc2cnccn2)cc1C (configuration not stated),12%,65%,3%,7%,-1,-4
O=C(Nc1ccc(Cl)c(S(=O)(=O)N2CCOCC2)c1)c1ccc2c(c1)OCCO2,0%,?,.,13µM*,24*,47*
CCc1ccc(NC(=O)Cn2cccc2)cc1,-4%,?,.,36%,25*,66
SMILES,FBPA Giardia inh,Pf growth 96h,NS1 function inh,Pf growth 48h,Cycloheximide cs,Shiga inhibitor
COc1ccc(NC(=S)NCCN2CCOCC2)cc1,-6%,1%,5%,19%,0,-4
CCCC(=O)NC1CCCc2c1cnn2-c1ccc(C)c(C)c1 (configuration not stated),8%,3.3µM*,-18%,7%,20*,27
Cc1ccc(-c2noc(N=O)c2NO)cc1,?,?,-49%,?,9,23
O=C(CCc1c[nH]c2ccccc12)NCc1cccc(Cl)c1,1%,-18%,-3%,-11%,-4,2
O=C(COc1ccccc1-c1ccccc1)N/N=C/c1ccc2ccccc2c1,9%,2.3µM*,1%,-2%,-1,-1
C=CCOc1ccccc1CN1CCCN(C)CC1,?,54%,-6%,6%,-2,-2
CC(=O)c1ccc(-c2cccc(-c3cc(=O)oc4ccc(C(C)(C)C)cc34)c2)cc1,-3%,.,.,.,19,i
Cc1cc(NC(=O)OC2CCCCC2)ccc1[N+](=O)[O-],-8%,0%,5%,26%,55*,123*
CC(C)(CC(=O)O)CC(=O)Nc1ccc2c(c1)ncn2CCc1ccccc1,-27%,?,7%,-8%,2,0
COc1ccc(S(=O)(=O)N2CCN(c3ccccn3)CC2)c(OC)c1,2%,4.7µM*,-16%,16%,2,-6
Cc1ccc(O)c(C2=NNC(c3ccc(Cl)cc3)C2)c1 (configuration not stated),-3%,?,-55%,?,59*,70*
CCN(CC)C(=O)c1[nH]cnc1C(=O)N[C@@H](CCCCNC(=O)OC(C)(C)C)C(=O)OC(C)(C)C,-1%,?,2%,?,1,14
CCOC(=O)C(C(=O)Nc1ccccn1)C1CCCCC1 (configuration not stated),3%,9.3µM*,-18%,6%,-2,12
CCOC(=O)C1CCN(c2ncnc3c2oc2ccc(Cl)cc23)CC1,14%,-6%,-96%,13%,12,22
COc1ccc2oc(=O)c(C(C)=O)cc2c1,1%,-24%,3%,.,-2,-2
CC1(C)CC(=O)C(C2C3=C(CC(C)(C)CC3=O)OC3=C2C(=O)CC(C)(C)C3)=C(O)C1,2%,14%,-1%,4%,2,16
Brc1ccc(-c2nnc(-c3ccc4c(c3)OCO4)o2)o1,0%,13%,-12%,198%,35*,111*
Cc1nc2ccc(NC(=O)c3ccc(=O)[nH]c3)cc2s1,6%,-20%,-8%,?,-6,19
CCOC(=O)c1cc(CC)sc1NC(=O)COC(=O)C1CCC1,-3%,8%,-5%,4%,-2,-11
COCCn1c(=O)c(-c2cc(F)cc(F)c2)nc2cnc(OCc3ccccc3)nc21,2%,.,.,.,.,.
CCOc1ccc(N(CC(=O)NCCc2ccc(Cl)cc2)S(=O)(=O)c2c(C)[nH]c(=O)[nH]c2=O)cc1,8%,?,.,-18%,-2,-2
COc1ccc(OC)c(NC(=O)CCN2CCN(C)CC2)c1,?,191%,19%,27%,1,-18
CCCn1c(=O)c2[nH]c(-c3ccccc3)nc2n(CCC)c1=O,11%,.,.,.,.,.
Cc1cccc(-n2ncc3c(NC4CCCCC4)ncnc32)c1,-21%,-11%,-13%,103%,46*,75*
COc1cccc([C@@H]2Oc3ccc(OC)cc3C[C@H]2OC(=O)NS(=O)(=O)c2ccc(F)cc2)c1,1%,.,.,.,.,.

# High-throughput results as filed in PubChem BioAssay.
